This is a sample that favours compounds with a hit; in the whole collection about 27% have one here.
sEH inh – soluble epoxide hydrolase (human) inhibition; recombinant human sEH enzymatic activity assay; AID 707; 91,000 compounds, 0.34% hits; inhibition, % at 2 µM; P34913; in the data active means inhibition above about 80%
Target sequence (P34913 whole entry, looked up): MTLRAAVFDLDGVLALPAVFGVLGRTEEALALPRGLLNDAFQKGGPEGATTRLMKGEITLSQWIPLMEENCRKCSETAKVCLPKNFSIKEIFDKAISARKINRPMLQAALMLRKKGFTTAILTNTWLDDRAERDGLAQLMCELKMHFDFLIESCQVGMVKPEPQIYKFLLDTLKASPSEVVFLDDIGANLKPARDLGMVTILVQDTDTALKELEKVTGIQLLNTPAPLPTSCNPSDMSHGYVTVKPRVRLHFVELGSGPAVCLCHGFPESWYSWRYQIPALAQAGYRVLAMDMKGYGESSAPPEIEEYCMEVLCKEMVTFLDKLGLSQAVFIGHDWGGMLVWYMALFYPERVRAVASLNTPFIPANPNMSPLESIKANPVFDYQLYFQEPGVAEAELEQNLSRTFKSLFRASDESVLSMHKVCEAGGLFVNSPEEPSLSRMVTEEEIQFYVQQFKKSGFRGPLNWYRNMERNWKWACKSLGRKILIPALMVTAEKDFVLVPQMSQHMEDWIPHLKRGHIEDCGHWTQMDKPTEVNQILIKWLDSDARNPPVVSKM
sEH act – activators of human soluble epoxide hydrolase. 91,000 compounds, 0.04% hits. AID 717. purified human sEH enzymatic activity, activator screen. activation, % at 2 µM; in the data active means activation above about 37%
CYP2C9 activ – increases human cytochrome P450 2C9 activity | activation factor at 5 µM | P11712 | recombinant CYP2C9, luciferin-H conversion, luminescence; hits give high values; factor 1 = untreated enzyme, 0 = blocked | 96,000 compounds, 1.4% hits;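 active means activation factor of 2 or more for CYP2C9 at a 5 µM dose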
CYP2C19 activ – activators of human cytochrome P450 2C19; P33261; 96,000 tested, under 10 active; AID 1025; activation factor at 5 µM; recombinant CYP2C19, luciferin-H EGE luminescence; hits give high values; 0 = fully inhibited enzyme, 1 = untreated enzyme;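 active means activation factor of at least 2 at 5 µM in the primary screen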
CYP2C9 inhib – human CYP2C9 inhibition. CYP2C9 Supersomes, luciferin-H conversion, luminescence. inhibition, % at 5 µM. 96,000 compounds, 20% hits. AID 777;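 active means blocking of liver enzyme CYP2C9 beyond about 50% at 5 µM, limit read from the data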
CYP2C19 inhib – blocks human cytochrome P450 2C19. inhibition, % at 5 µM. 96,000 compounds, 21% hits. CYP2C19 Supersomes, luciferin-H EGE luminescence, 30 min;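 active means CYP2C19 inhibition above a set limit at 5 µM in the primary screen, cut at about 50% in these data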
A number is an active result; – = inactive; · = not tested or not shown.

SMILES	sEH inh	sEH act	CYP2C9 activ	CYP2C19 activ	CYP2C9 inhib	CYP2C19 inhib
O=C(CCCc1c[nH]c2ccccc12)N1CCCCCC1	–	–	–	–	–	97.7
O=C(c1ccc(Cl)cc1Cl)N1CCC(c2nc3c(nnn3Cc3ccco3)c(=O)[nH]2)CC1	–	–	–	–	59	–
CC(=O)c1cc2c(cc1NC(=O)CN1CCCCCCC1)OCO2	–	–	–	–	69	83
COCCCn1c(SCC(=O)N2CCCCC2C)nnc1-c1ccco1 (stereo unspecified)	–	–	–	–	–	–
Cc1cc(C(=O)Nc2nc3c(s2)CCCC3)cs1	·	·	–	–	–	–
CCn1c(=O)cc(SCC(=O)NCC2CCCO2)c2ccccc21 (stereo unspecified)	–	–	3.8	–	–	–
CCCCCCCC(=O)OC(CN1CCCCC1)CN1CCCC1=O (stereo unspecified)	–	–	–	–	–	–
Cc1ccc(NC2c3ccccc3C(=O)N2CCN2CCOCC2)cc1 (stereo unspecified)	–	–	–	–	–	82
CC1=CC(C)C2C(=O)N(CCC[N+](C)(C)C)C(=O)C2C1 (stereo unspecified)	–	–	–	–	–	–
Cc1noc(C)c1CSc1ccc(Br)cc1	–	–	–	–	–	96
CC(C)CCNC(=O)C1CCN(c2nnc(-n3cccc3)s2)CC1	–	–	–	–	–	–
COc1ccc(OC)c(CN2CCN(C(=O)c3cccc4ccccc34)CC2)c1	–	–	–	–	–	55
CCOc1ccc(C(=O)c2cccs2)cc1	·	·	–	–	–	72.9
CCOC(=O)c1ccc(N2C(=O)c3n[nH]c(C)c3C2c2ccc(OC)cc2OC)cc1 (stereo unspecified)	–	–	·	·	·	·
COC(=O)c1scc(C)c1NC(=O)C1CCCCC1	–	–	–	–	–	–
S=C(Nc1ccccc1Cl)Nc1ccc(Cl)cc1Cl	–	–	–	–	–	57.8
Cc1ccc2c(c1)NC(=O)C(CC(=O)NC1CCCCC1C)O2 (stereo unspecified)	–	–	–	–	–	–
O=C(O)C(Cc1ccccc1)N1Cc2ccccc2C1=O (stereo unspecified)	–	–	–	–	–	–
CCOC(=O)c1c(C)n(C)c2ccc(OC(C)C(=O)OC)cc12 (stereo unspecified)	–	–	–	–	64	51
CCCCCCCCCC(=O)N/N=C/c1ccc(C)s1	–	–	–	–	74.3	76.9
CCOC(=O)n1c(=O)oc2ccc(Cl)cc21	–	–	·	·	·	·
O=c1c2sc3nc(N4CCOCC4)c4c(c3c2ncn1CCc1ccccc1)CCCC4	–	–	–	–	61	52
CN1C(=O)C(O)(CC(=O)c2ccc3c(c2)OCO3)c2ccccc21 (stereo unspecified)	–	–	–	–	–	–
O=C(NC(=S)NCCN1CCOCC1)c1cccc(Cl)c1	–	–	–	–	–	–
O=C(NCCc1c[nH]c2ccccc12)C(F)(F)C(F)F	–	–	–	–	–	72.3
SMILES	sEH inh	sEH act	CYP2C9 activ	CYP2C19 activ	CYP2C9 inhib	CYP2C19 inhib
CCCCn1c(N)c(N(CCOC)C(=O)CSc2nc3ccc(C)cc3[nH]2)c(=O)[nH]c1=O	–	–	–	–	–	–
CCC(=O)c1ccc(N2CCCCCC2)c(F)c1	·	·	–	–	52.3	68.3
O=C(CCC1N=C2c3ccccc3N=C(SCc3cccc(Cl)c3)N2C1=O)NCc1ccco1 (stereo unspecified)	–	–	–	–	67	–
COc1ccc2cc(CN(CC3CCCO3)S(=O)(=O)c3ccccc3Cl)c(=O)[nH]c2c1 (stereo unspecified)	–	–	–	–	98.9	58.1
Cc1cc(-c2nc3ccccc3o2)c2ccccc2n1	–	–	–	–	–	–
Cc1ccc(NC(=O)c2cc3c(s2)CCC3)cc1S(=O)(=O)N1CCOCC1	–	–	–	–	–	–
CCCn1c(SCC(=O)NC(=O)NCc2ccco2)n[nH]c1=O	–	–	–	–	–	–
O=C(Nc1nccc(-c2cccs2)n1)c1ccccc1Cl	–	–	–	–	–	–
COc1ccc2[nH]c(C)c(CCN(Cc3cccs3)C(=S)Nc3cccc(F)c3)c2c1	·	·	–	–	98.0	78.2
N=c1c(-c2nc3ccccc3[nH]2)cc(C(=O)c2cccs2)nn1-c1ccc(Cl)cc1	–	–	·	·	·	·
O=c1cc(O)n(-c2ccc(Cl)cc2)c(=S)[nH]1	–	–	–	–	–	–
Cc1cc(N2CCOCC2)n2nc(C)c(-c3ccccc3)c2n1	–	–	–	–	–	–
Cn1c(-c2c(N)n(CCc3ccccc3)c3nc4ccccc4nc23)nc2ccccc21	–	–	–	–	100.3	58.2
O=C(NS(=O)(=O)c1ccc2c(c1)OCCO2)c1ccccc1	–	–	–	–	58	–
Cc1ccc(SCC(=O)Nc2ccc(-c3nnc(-c4ccco4)o3)cc2)cc1	–	–	–	–	89.6	–
COc1ccc(-c2noc(CCCc3ccccc3)n2)cc1OC	·	·	–	–	61	80
CCS(=O)(=O)c1ccc2oc(SCC(=O)NCCC3=CCCCC3)nc2c1	–	–	–	–	72	–
COc1cccc(NC(=O)CN(c2cccc(C(F)(F)F)c2)S(C)(=O)=O)c1	·	·	–	–	70.5	88.3
COc1cc(C(=O)N2CCN(c3ncnc4sc(C)c(C)c34)CC2)cc(OC)c1OC	–	–	–	–	70	73
Cc1ccc(C)c2c1sc(=NC(=O)CN1C(=O)CCC1=O)n2C	–	–	–	–	–	–
O=C(O)CCCC(=O)NCCCCc1ccccc1	–	–	–	–	–	–
CCNC(=O)COc1ccc(Br)cc1Cl	–	–	–	–	57	73
COCCN(C(=O)CN1CCCc2ccccc21)c1c(N)n(Cc2ccccc2)c(=O)[nH]c1=O	–	–	–	–	–	–
CCOC(=O)c1[nH]c(C)c(C(=O)OCCN2C(=O)c3ccccc3C2=O)c1C	·	·	–	–	84.7	67.0
Cc1ccccc1-n1nnnc1SCC(=O)Nc1ccc(S(=O)(=O)N2CCCC2)cc1	–	–	–	–	–	–
CCCS(=O)(=O)N1CCC(C(=O)NCCN(C)Cc2ccccc2)CC1	–	–	–	–	–	–
CCC(=O)Nc1cccc(NC(=O)c2cc3ccccc3o2)c1	–	–	–	–	–	62
Cc1ccc(CCNC(=O)C2CCC(=O)N2Cc2cccnc2)cc1 (stereo unspecified)	·	·	–	–	–	59
Cc1ccc(OCC(=O)Nc2nnn(C)n2)c(C)c1	–	–	–	–	–	–
COc1ccc(Cl)cc1N1C(=O)[C@@H]2C(c3cccc(OC)c3OC)=NO[C@@H]2C1=O	–	–	–	–	–	–

Assay outcomes (PubChem BioAssay)
